Results from PubChem BioAssay (NCI).
About 79,000 compounds went through this panel and 15% of them were active in at least one assay; those are over-represented in the sample as a whole. Active and inactive are the calls of the source. Rule as the data show it: active = growth inhibition above about 70%; inactive = the rest.

How the values were obtained:
[1] = NCI Yeast Anticancer Drug Screen. Data for the rad52 strain (AID 147);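 also: 0% = growth of vehicle-treated control cultures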; conditions: S. cerevisiae rad52 mutant growth inhibition, active compounds read high
How it was run: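 Genetically altered yeast (DNA damage repair defect) treated with compound; inhibition calculated relative to vehicle.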

[2] = NCI Yeast Anticancer Drug Screen. Data for the wt1 strain (AID 149);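 also: 0% = growth of vehicle-treated wt1 cultures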; conditions: S. cerevisiae wt1 strain (SPY 50644) growth inhibition, active compounds read high
How it was run: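 Measured: growth of wt1 yeast under compound versus vehicle treatment, reported as inhibition.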

[3] = NCI Yeast Anticancer Drug Screen. Data for the rad50EPP+ strain (AID 151);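 also: 0% = growth of vehicle-treated control cultures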; conditions: S. cerevisiae rad50 mutant strain, active compounds read high
How it was run: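 Strain rad50EPP+; compound exposure; % growth inhibition vs vehicle.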

[4] = NCI Yeast Anticancer Drug Screen. Data for the mgt1 strain (AID 153); conditions: S. cerevisiae mgt1 mutant growth inhibition, active compounds read high
How it was run: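 Read-out: yeast growth inhibition vs vehicle control. Strain mgt1, drawn from a panel altered in DNA damage repair or cell cycle control.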

[5] = NCI Yeast Anticancer Drug Screen. Data for the rad50 strain (AID 155);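 also: 0% = growth of vehicle-only cultures of the same strain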; conditions: S. cerevisiae rad50 strain growth inhibition, active compounds read high
How it was run: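 Growth of the mutant yeast was measured after compound exposure and referenced to vehicle-treated cultures.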

[6] = NCI Yeast Anticancer Drug Screen. Data for the mec2-1 strain (AID 157); conditions: S. cerevisiae mec2-1 strain, active compounds read high
How it was run: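 Cells of the genetically defined mec2-1 yeast strain are incubated with test compound. Inhibition of growth is calculated against vehicle-treated controls.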

[7] = NCI Yeast Anticancer Drug Screen. Data for the rad14 strain (AID 159);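 also: 0% = growth of vehicle-treated control cultures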; conditions: S. cerevisiae rad14 strain growth inhibition, active compounds read high
How it was run: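 Here, inhibition of yeast growth was measured after compound exposure, using a strain with a genetic defect in DNA damage repair and vehicle-treated cultures as the reference.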

[8] = NCI Yeast Anticancer Drug Screen. Data for the sgs1 mgt1 strain (AID 161);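 also: 0% = growth of cultures given vehicle only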; conditions: S. cerevisiae sgs1 mgt1 strain, active compounds read high
How it was run: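 Genetically altered yeast, compound exposure, growth inhibition relative to vehicle.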

[9] = NCI Yeast Anticancer Drug Screen. Data for the CLN2oe strain (AID 163);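 also: 0% = growth of vehicle-only control cultures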; conditions: S. cerevisiae CLN2oe strain, active compounds read high
How it was run: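 Strain altered in cell-cycle control, incubated with compound; growth compared to solvent-treated controls.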

[10] = NCI Yeast Anticancer Drug Screen. Data for the cln2 rad14 strain (AID 165);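 also: 0% = growth equal to vehicle treated cultures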; conditions: S. cerevisiae cln2 rad14 strain, active compounds read high
How it was run: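 The screen exposed genetically defined yeast (cln2 rad14) to test compounds and scored growth inhibition relative to vehicle-treated controls.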

[11] = NCI Yeast Anticancer Drug Screen. Data for the bub3 strain (AID 167); conditions: S. cerevisiae bub3 mutant strain, active compounds read high
How it was run: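 Whole-cell yeast assay. The mutant strain was incubated with compounds, and growth inhibition was determined by comparison with vehicle-treated cells.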

[12] = NCI Yeast Anticancer Drug Screen. Data for the mlh1 strain (AID 171);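 also: 0% = growth of vehicle-treated control cultures of the same strain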; conditions: S. cerevisiae mlh1 strain growth inhibition, active compounds read high
How it was run: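 Yeast screen: mutant strain plus compound, growth scored against vehicle control wells.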

[13] = NCI Yeast Anticancer Drug Screen. Data for the sgs1 strain (AID 173);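 also: 0% = growth of vehicle-only control cultures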; conditions: S. cerevisiae sgs1 mutant, active compounds read high
How it was run: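 Inhibition of yeast growth served as the measure. The mutant strain was treated with each compound, and growth was normalised to cultures receiving vehicle alone.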

[14] = NCI Yeast Anticancer Drug Screen. Data for the mlh1 rad18 strain (AID 175); conditions: S. cerevisiae mlh1 rad18 strain growth inhibition, active compounds read high
How it was run: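 Compound-treated yeast growth, normalised to vehicle controls. Strain bears defined DNA repair mutations.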

[15] = NCI Yeast Anticancer Drug Screen. Data for the rad18 strain (AID 177); conditions: S. cerevisiae rad18 mutant growth inhibition, active compounds read high
How it was run: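 Inhibition values reflect reduced yeast growth compared with vehicle-treated controls, using a strain engineered with a DNA damage repair defect.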

[16] = at 5.0 µM (retest, dose inferred, filed as 0.5)
[17] = at 50.0 µM (retest, dose inferred, filed as 5.0)

Measured: growth inhibition

O=[N+]([O-])c1ccc(/C=C\c2ccc3c(c2)OCO3)c([N+](=O)[O-])c1
active: [1]; at 100.0 µM 83% | [3]; at 33.0 µM 84% | [3]; at 100.0 µM 78% | [5]; [17] 92% | [5]; at 50.0 µM 85.2% | [5]; at 100.0 µM 85% | [6]; [17] 97% | [6]; at 50.0 µM 83% | [6]; at 100.0 µM 80% | [7]; at 100.0 µM 80% | [8]; [17] 88% | [8]; at 50.0 µM 78.6% | [10]; [17] 76% | [11]; [17] 93% | [11]; at 50.0 µM 99% | [13]; at 100.0 µM 79% | [14]; [17] 96%
inactive: [1]; at 1.2 µM 3% | [1]; at 3.7 µM 12% | [1]; at 11.0 µM 26% | [1]; at 33.0 µM 54% | [2]; at 1.2 µM -2% | [2]; at 3.7 µM -2% | [2]; at 11.0 µM 2% | [2]; at 33.0 µM 6% | [2]; at 100.0 µM 35% | [3]; at 1.2 µM 12% | [3]; at 3.7 µM 30% | [3]; at 11.0 µM 69% | [4]; at 1.2 µM -2% | [4]; at 3.7 µM 2% | [4]; at 11.0 µM 5% | [4]; at 33.0 µM 20% | [4]; at 100.0 µM 17% | [5]; at 1.2 µM 3% | [5]; at 3.7 µM 15% | [5]; [16] 33% | [5]; at 11.0 µM 29% | [5]; at 33.0 µM 54% | [6]; at 1.2 µM -3% | [6]; at 3.7 µM -3% | [6]; [16] 9% | [6]; at 11.0 µM 3% | [6]; at 33.0 µM 20% | [7]; at 1.2 µM 1% | [7]; at 3.7 µM 2% | [7]; at 11.0 µM 12% | [7]; at 33.0 µM 24% | [8]; [16] 11% | [9]; at 1.2 µM -2% | [9]; at 3.7 µM -3% | [9]; at 11.0 µM 7% | [9]; at 33.0 µM 16% | [9]; at 100.0 µM 25% | [10]; [16] 2% | [10]; at 50.0 µM 25.2% | [11]; at 1.2 µM -7% | [11]; at 3.7 µM -7% | [11]; [16] 2% | [11]; at 11.0 µM -5% | [11]; at 33.0 µM 28% | [11]; at 100.0 µM 68% | [12]; at 1.2 µM -1% | [12]; at 3.7 µM 1% | [12]; at 11.0 µM 7% | [12]; at 33.0 µM 16% | [12]; at 100.0 µM 63% | [13]; at 1.2 µM -2% | [13]; at 3.7 µM 1% | [13]; at 11.0 µM 9% | [13]; at 33.0 µM 19% | [14]; [16] 12% | [14]; at 50.0 µM 65.7% | [15]; at 1.2 µM -1% | [15]; at 3.7 µM 6% | [15]; at 11.0 µM 11% | [15]; at 33.0 µM 27% | [15]; at 100.0 µM 64%
